From PubChem BioAssay
NLRP3 yeast inh – blocks the NALP3 inflammasome reconstituted in yeast; Yeast reconstituted NLRP3/ASC/caspase-1, beta-gal luminescence, 24 h; inhibition, % at 10 µM; 330,000 tested, 0.39% active; AID 2825;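 active means inhibition of 50% or more; inactive means inhibition below 50%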
GASC-1 inh – blocks human GASC-1 demethylase activity; Q9H3R0; GST-JMJD2C(1-420) H3K9me3 demethylation, DELFIA europium; inhibition, % at 2.35 µM; 330,000 tested, 0.069% active; AID 2099;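 active means more than half of a compound's replicate wells show inhibition beyond 50%, single wells judged on their own value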;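 further: signal counts dimethyl H3K9 product captured on neutravidin plate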
Target sequence (Q9H3R0 1-420 limits assumed): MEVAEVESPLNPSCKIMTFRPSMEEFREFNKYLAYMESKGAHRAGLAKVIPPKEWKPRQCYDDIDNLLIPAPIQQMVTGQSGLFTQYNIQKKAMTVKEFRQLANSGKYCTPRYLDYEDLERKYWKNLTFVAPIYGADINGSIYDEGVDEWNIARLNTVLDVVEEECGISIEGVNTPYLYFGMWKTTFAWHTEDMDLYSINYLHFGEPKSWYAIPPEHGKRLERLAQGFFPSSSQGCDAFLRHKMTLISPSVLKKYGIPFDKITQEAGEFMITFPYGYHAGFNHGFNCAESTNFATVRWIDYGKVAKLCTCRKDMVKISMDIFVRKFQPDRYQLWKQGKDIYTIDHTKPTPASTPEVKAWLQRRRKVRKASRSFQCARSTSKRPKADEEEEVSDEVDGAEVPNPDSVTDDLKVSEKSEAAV
Efflux pump mplx – inhibitors of Candida antifungal efflux pumps expressed in yeast; S. cerevisiae Candida pump triplex, Nile Red efflux; inhibition, % at 10 µM; 330,000 tested, 0.44% active; AID 485275;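 active means plate passing quality check with inhibition over a set limit, or well fluorescence over plate mean plus 4 SD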;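 further: Nile Red retained in pooled yeast measured as flow cytometry median fluorescence; higher means more Nile Red kept so more efflux inhibition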
PolyA inhibitor – yeast polyadenylation inhibition; AID 1875; 300,000 tested, 0.02% active; activity score, % at 12 µM; S. cerevisiae SKY197-pL101 polyadenylation reporter, beta-gal luminescence; efflux-impaired pdr1/pdr3 knockout yeast; score 100 = 6 SD above DMSO;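 active means lowest replicate activity score at least 50, where 100 means six control SD above control mean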;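 further: yeast exposed to compound for 9 h at 30 °C; higher score means more reporter readthrough which indicates perturbed polyadenylation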
NALP1 inh – inhibitors of NALP1 inflammasome in yeast. S. cerevisiae NALP1/ASC/caspase-1 growth, X-gal OD620, 72 h. inhibition, % at 10 µM. 280,000 tested, 0.61% active. AID 2071; in the data active means inhibition mostly above about 24%, no sharp cut-off; inactive means mostly below about 32%
HDAC3 inhib – blocks human histone deacetylase 3; recombinant HDAC3, fluorogenic peptide/trypsin coupled, fluorescence; inhibition, % at 8.3 µM; 320,000 tested, 0.15% active; AID 2718; in the data active means inhibition above about 26%, passing the limit was not always enough
Yeast cmpd fluor – counter-screen for efflux pump inhibitors: compound fluorescence | S. cerevisiae AD/pABC3, flow cytometry | fluorescence ratio to DMSO, % at 10 µM | AID 588517 | shares compounds with Efflux pump mplx | 1,700 tested, 4% active;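 active means fluorescence ratio to DMSO above its plate's cutoff, the plate mean ratio plus 5 SD, cut at about 210% in these data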;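 further: unstained yeast with no Nile Red so the signal is compound autofluorescence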
Mdr1 pump inh – inhibitors of Candida albicans Mdr1 efflux pump. inhibition, % at 10 µM. 1,700 tested, 1% active. shares compounds with Efflux pump mplx. S. cerevisiae AD/CaMDR1, Nile Red efflux, flow cytometry; in the data active means inhibition above about 26%;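 further: higher means more Nile Red retained so more efflux inhibition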
CaCdr2 efflux inh – Candida Cdr2 efflux pump inhibition | shares compounds with Efflux pump mplx | S. cerevisiae AD/CaCDR2, Nile Red retention, flow cytometry | 1,700 tested, 4% active | Nile Red retention ratio vs DMSO, % at 10 µM; in the data active means Nile Red retention ratio vs DMSO above about 190%;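 further: higher ratio means more blocking of Cdr2 efflux of the dye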
CaCdr1 efflux inh – inhibitors of Candida albicans Cdr1 efflux pump; shares compounds with Efflux pump mplx; S. cerevisiae AD/CaCDR1, Nile Red efflux, flow cytometry; inhibition, % at 10 µM; 1,700 tested, 1% active; AID 588522;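 active means inhibition above the screen-wide mean plus twice its standard deviation, cut at about 32% in these data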
Large screens that a line does not name were inactive (follow-up assays come after a bar, where shown). Only some compounds are listed: those with a hit (about 1.5% of all), similar ones and a draw of the others.

COc1ccc(S(=O)(=O)N2CCOC2CNC(=O)C(=O)NCc2ccccc2Cl)cc1 (centres undefined)	none | Yeast cmpd fluor inactive | Mdr1 pump inh inactive | CaCdr2 efflux inh inactive | CaCdr1 efflux inh inactive
COc1cccc(NC(=O)CSc2nnc(Cc3cccs3)n2-c2ccc(C)cc2)c1	HDAC3 inhib inconclusive | Yeast cmpd fluor inactive | Mdr1 pump inh inactive | CaCdr2 efflux inh inactive | CaCdr1 efflux inh inactive
CCOC(=O)CC(=O)c1cc(OC)c(OC)c(OC)c1	Efflux pump mplx 0.8 (no result: GASC-1 inh) | Yeast cmpd fluor inactive | Mdr1 pump inh inactive | CaCdr2 efflux inh inactive | CaCdr1 efflux inh inactive
COc1ccccc1N(C(=O)CN1C(=O)c2ccccc2S1(=O)=O)C(C(=O)NCC1CCCO1)c1ccc(F)cc1 (centres undefined)	none
O=C(CCC(=O)OCCCC(F)(F)C(F)(F)F)NC1CCCCC1	Efflux pump mplx 1.4 | Yeast cmpd fluor inactive | Mdr1 pump inh inactive | CaCdr2 efflux inh inactive | CaCdr1 efflux inh inactive
O=C(N/N=C/c1ccncc1)c1nn(Cc2ccccc2)c(=O)c2ccccc12	none
C/C(=N\NC(=O)c1cccc(S(=O)(=O)N2CCCC2)c1)c1cccs1	none
O=C(O)c1ccc(C(=O)Nc2ccc(F)cc2)cc1	none (no result: PolyA inhibitor, NALP1 inh)
COc1ccccc1CNC(=O)C(=O)NCC1OCCN1S(=O)(=O)c1ccc(Br)cc1 (centres undefined)	none | Yeast cmpd fluor inactive | Mdr1 pump inh inactive | CaCdr2 efflux inh inactive | CaCdr1 efflux inh inactive
COc1ccc(-c2nsc(C(=O)N(c3ccc(F)cc3)C(C(=O)NC3CCCC3)c3ccc(OC)cc3)c2N)cc1 (centres undefined)	Efflux pump mplx 0.3 | Yeast cmpd fluor inactive | Mdr1 pump inh inactive | CaCdr2 efflux inh inactive | CaCdr1 efflux inh inactive
COC(=O)c1cccc(CSc2nc(-c3ccccc3)c(C#N)c(=O)[nH]2)c1	none
CC(/C=N/NC(=O)c1nnn(-c2nonc2N)c1CN1CCCCC1)c1ccccc1 (centres undefined)	none (no result: NALP1 inh)
COc1cccc(N/C=C/C(=O)c2ccc(Cl)cc2)c1	none (no result: NLRP3 yeast inh)
COc1ccc(NC(=O)c2c[nH]n3c(=O)cc(C4CCN(C(=O)OC(C)(C)C)CC4)nc23)cc1Cl	Efflux pump mplx 1.1 | Yeast cmpd fluor inactive | Mdr1 pump inh inactive | CaCdr2 efflux inh inactive | CaCdr1 efflux inh inactive
CC1(C)OC(=O)C(=NNc2ccc(O)cc2)C(=O)O1	none (no result: PolyA inhibitor)
CCN1C(=O)CC(Sc2ccccc2C(=O)O)C1=O (centres undefined)	none
Cc1ccc2c(c1)N(C(=O)CCC(=O)N1CCC(C(N)=O)CC1)CC(C)O2 (centres undefined)	none (no result: HDAC3 inhib)
CC(C)=C1C2CCC1C1C(=O)N(c3nc(-c4ccc(C(C)C)cc4)c(C)s3)C(=O)C21 (centres undefined)	Efflux pump mplx 0.4 | Yeast cmpd fluor inactive | Mdr1 pump inh inactive | CaCdr2 efflux inh inactive | CaCdr1 efflux inh inactive
Cc1c(C(=O)NC(=S)N(Cc2ccccc2)c2ccccn2)cccc1[N+](=O)[O-]	none (no result: GASC-1 inh, PolyA inhibitor, NALP1 inh)
O=C(Nc1ccc(NC(=O)c2ccco2)cc1)c1ccco1	none
CC1=C(C(=O)Nc2ccccc2)C(c2cccc([N+](=O)[O-])c2)Nc2nc3ccccc3n21 (centres undefined)	Efflux pump mplx 1.4 | Yeast cmpd fluor inactive | Mdr1 pump inh inactive | CaCdr2 efflux inh inactive | CaCdr1 efflux inh inactive
CN(C)c1ccc(/C=C/c2cccc[n+]2[O-])cc1	none
CCCCN(C(=O)c1cc2c(s1)CCC2)c1c(N)n(CCCC)c(=O)[nH]c1=O	none (no result: NALP1 inh)
Cc1cc(C)c(N(C(=O)CN2C(=O)c3ccccc3S2(=O)=O)C(C(=O)NCC2CCCO2)c2ccc(F)cc2)c(C)c1 (centres undefined)	Efflux pump mplx 22 | Yeast cmpd fluor inactive | Mdr1 pump inh inactive | CaCdr2 efflux inh inactive | CaCdr1 efflux inh inactive
CCOC(=O)c1ccc(S(=O)(=O)NNS(=O)(=O)c2ccc(C)cc2)cc1	Efflux pump mplx 2.1 | Yeast cmpd fluor inactive | Mdr1 pump inh inactive | CaCdr2 efflux inh inactive | CaCdr1 efflux inh inactive
COc1ccc2nccc(/C=C/c3ccnc4ccc(OC)cc34)c2c1	Efflux pump mplx 0.7 | Yeast cmpd fluor inactive | Mdr1 pump inh inactive | CaCdr2 efflux inh inactive | CaCdr1 efflux inh inactive
NC(=O)N/N=C/C=C/c1ccc(F)cc1	none
COc1nc(N/N=C/c2ccc(-c3ccccc3[N+](=O)[O-])o2)nc(N2CCOCC2)n1	Efflux pump mplx 16.4 | Yeast cmpd fluor inactive | Mdr1 pump inh inactive | CaCdr2 efflux inh inactive | CaCdr1 efflux inh inactive
COc1ccc(/C=C2\SC(=O)N(CCC(=O)Nc3ccccc3)C2=O)cc1OC	Efflux pump mplx 7.6 | Yeast cmpd fluor inactive | Mdr1 pump inh inactive | CaCdr2 efflux inh inactive | CaCdr1 efflux inh inactive
Cc1cc2c([nH]c3ccccc32)c2c1OC(C)(C)C=C2	Efflux pump mplx 1.5 | Yeast cmpd fluor inactive | Mdr1 pump inh inactive | CaCdr2 efflux inh inactive | CaCdr1 efflux inh inactive
COc1ccc(/C=c2\s/c(=C(/C#N)C(=O)NCc3ccco3)n(-c3ccccc3)c2=O)cc1	Efflux pump mplx 0.7 | Yeast cmpd fluor inactive | Mdr1 pump inh inactive | CaCdr2 efflux inh inactive | CaCdr1 efflux inh inactive
Cc1ccc(C(=O)n2nc(-c3ccccc3)nc2NCc2ccco2)cc1	none
CCc1ccc(C2=NN(S(C)(=O)=O)C(c3cccs3)C2)cc1 (centres undefined)	Efflux pump mplx 3.0 | Yeast cmpd fluor inactive | Mdr1 pump inh inactive | CaCdr2 efflux inh inactive | CaCdr1 efflux inh inactive
C/C(=N\Nc1ccccc1)c1cccc(N)c1	none
Cc1ccc(-n2nnc(-c3cc4ccccc4n3C)n2)cc1	none (no result: Efflux pump mplx)
COc1cc(S(=O)(=O)N2CCC(C(N)=O)CC2)c(C)cc1C	none
NS(=O)(=O)c1ccc(NC(=O)CSc2nnc(Cc3cccs3)n2-c2ccccc2)cc1	PolyA inhibitor inconclusive | Yeast cmpd fluor inactive | Mdr1 pump inh inactive | CaCdr2 efflux inh inactive | CaCdr1 efflux inh inactive
COc1ccc(NC(=O)Nc2cccc3c2O[C@H](CN(C)C(=O)NC2CCCCC2)[C@@H](C)CN([C@H](C)CO)C3=O)cc1	none (no result: GASC-1 inh, PolyA inhibitor, NALP1 inh) | Yeast cmpd fluor inactive | Mdr1 pump inh inactive | CaCdr2 efflux inh inactive | CaCdr1 efflux inh inactive
Cn1c(=O)c(C#N)c(-c2ccc(F)cc2)c2cc(C(=O)c3cc(Cl)cc(Cl)c3O)cnc21	Efflux pump mplx 0.3 (no result: NALP1 inh) | Yeast cmpd fluor inactive | Mdr1 pump inh inactive | CaCdr2 efflux inh inactive | CaCdr1 efflux inh inactive
O=[N+]([O-])c1cc2c(c(CSc3ncccn3)c1)OCOC2	none (no result: HDAC3 inhib)
O=C(c1ccc(Cl)cc1)N1C2C=CC(C2)C1(C(F)(F)F)C(F)(F)F (centres undefined)	Efflux pump mplx 15 | Yeast cmpd fluor inactive | Mdr1 pump inh inactive | CaCdr2 efflux inh inactive | CaCdr1 efflux inh inactive
